Shown are actives, neighbours in structure and some others; about 19% of the full set was active somewhere.
IL1B secr inh: qHTS for Inhibitors of Inflammasome Signaling: IL-1-beta AlphaLISA Primary Screen; hit rate 4.7% among 360,000; THP-1 LPS/ATP IL-1B secretion, AlphaLISA, 16 h; active compounds read low; activity change, % at 57.5 µM; AID 743279, 2014; in the data active = activity change below about -50%; inconclusive = mostly about -30% to -49%
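THP-1 cells pretreated 1 hr with compounds (up to 57.5 uM final), then stimulated with LPS (250 ng/mL final) plus ATP (1.25 mM final); secreted IL-1B measured by AlphaLISA after 16 hr, decreased signal indicating inhibition.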
HT1080 IDH1KD tx: qHTS for induction of synthetic lethality in tumor cells producing 2HG: qHTS for the HT-1080-IDH1KD cell line | AID 686971, 2013 | hit rate 2% among 360,000 | HT-1080 IDH1 knockdown viability, ATP luminescence, 48 h | Potency, µM (titrated, usually from 46.1 µM), actives largely listed as cytotoxic
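After a 2 h attachment period, IDH1KD HT-1080 cells took pin-transferred compound for 48 h at 37 °C; ATP-based luminescence after 10 min room-temperature reagent incubation reported viability.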
HT1080-NT tox: qHTS for induction of synthetic lethality in tumor cells producing 2HG: qHTS for the HT-1080-NT fibrosarcoma cell line | AID 686970, 2013 | Potency, µM (series often up to 46.1 µM), usual class: cytotoxic | hit rate 1.6% among 360,000 | HT-1080-NT fibrosarcoma viability, CellTiter-Glo ATP luminescence, 48 h;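 also: NT is the 2HG producing partner of a matched IDH1 knockdown line; nearly all actives have a fitted effect of over 55% in size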
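750 cells/well, RPMI + 5% FBS; 2 h settle, compound pin-transfer, 48 h at 37 degrees C. CellTiter-Glo 10 min RT, luminescence. Normalized to DMSO and media-only wells.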
TDP1 cell noCPT: qHTS for Inhibitors of human tyrosyl-DNA phosphodiesterase 1 (TDP1): qHTS in cells in absence of CPT | AID 686978, 2013 | DT40 Tdp1-/- hTDP1 cells, no CPT, ATP luminescence, 48 h | Potency, µM (top dose mostly 46.2 µM), hits mostly inhibitors | hit rate 15% among 420,000; also: nearly all actives have a fitted effect of over 55% in size
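Seeded 400 DT40-hTDP1 cells/well (vehicle DMSO, no 20 nM CPT); pinned compounds; ≥48 hr at 37 °C; CellTiter-Glo luminescence as viability measure.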
DT40 TDP1 CPT: qHTS for Inhibitors of human tyrosyl-DNA phosphodiesterase 1 (TDP1): qHTS in cells in presence of CPT; chicken DT40 Tdp1-/-;hTDP1 cells + 20 nM CPT, ATP luminescence, 48 h; Potency, µM (highest dose often 46.2 µM), actives largely listed as inhibitors; hit rate 12% among 420,000; AID 686979, 2013; also: nearly all actives have a fitted effect of over 55% in size
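Cell growth measured by CellTiter-Glo luminescence after a minimum 48 h, 37 C compound exposure with 20 nM CPT in Tdp1-knockout DT40 cells stably expressing hTDP1, seeded 400/well; qHTS titration format.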
Hits are given with their value; . = inactive; ? = inconclusive; / = not tested or not shown; [ ] = remark or other dose. Unless noted, calls follow the shape of the dose curve; as a rule, active = well fitted curve in the direction sought with a large enough effect; inconclusive = small, poorly fitted or top-dose-only effect, or another doubt; inactive = no such curve, though single readings can be large; an effect the other way counts as inactive or inconclusive.

SMILES	IL1B secr inh	HT1080 IDH1KD tx	HT1080-NT tox	TDP1 cell noCPT	DT40 TDP1 CPT
COc1ccc(-c2cc3nc4n(c(=O)c3s2)CCC4)cc1	.	.	.[9.24 µM]	?	14.6µM
CN1CCN(CC(O)Cn2c3ccccc3c3ccccc32)CC1 (stereo unspecified)	.	.	.	?	.
CC1CCC(C(C)C)C2=C1C(C#N)(C#N)C(C#N)(C#N)C(c1ccccc1)N2 (stereo unspecified)	-86	.[9.24 µM]	.	18µM	?
Nc1ccc(/C=C/c2cc(Cl)nc3ccccc23)cc1	/	/	/	4µM	4µM
COc1ccc(S(=O)(=O)N2CCc3ccccc32)cc1C(=O)N1CCOCC1	.	.	.	.	.
CN(C)C(=O)N1CCC(C(=O)NCc2cccs2)CC1	.	.	.	.	.
O=c1cc(-c2ccc(O)cc2)oc2c1ccc1ccccc12	-59	.	.	.	.
Cc1cc(C(=O)N[C@H](c2ccccc2)[C@@]2(C)C[C@@H]2[C@@H](C)C(=O)Nc2ccc3ccccc3c2)no1	-53.7	.	.	25.9µM	?
Cc1cccc(CNc2ncnc3ccc(-c4ccc(C(=O)N(C)C)cc4)cc23)c1	/	/	/	26µM	?
CCOC(=O)N1CCN(S(=O)(=O)c2ccc(C(=O)Nc3sc4c(c3C#N)CCC4)cc2)CC1	.	.	.	.	.
CCOc1ccc(-c2nnc3sc(-c4ccccc4OC)nn23)cc1	.	.	.	.	.
COc1ccccc1-c1sc2ccccc2c1C#Cc1ccc(N(C)C)cc1	.	.	.	?	.
CCOc1ccc(S(=O)(=O)N(C)CC(=O)N2CCN(CC)CC2)cc1	.	.	.	.	.
Cn1ncc([N+](=O)[O-])c1C(=O)Nc1ccc(-c2nc3ccccc3o2)cc1	?	.	.	?	.
C=CCn1c(SCc2ccc(C(=O)Nc3ccccc3)cc2)nnc1-c1ccccc1	.	.	.	?	18µM
Cn1c(-c2csc(-c3ccccc3)n2)n[nH]c1=S	.	.	.	?	?
COC(=O)[C@H](C(C)C)N(Cc1ccccc1)S(=O)(=O)CCNC1CCCC1	.	.	.	?	25.9µM
COc1ccc(CNC(=O)c2cc(-c3ccc(Cl)cc3)n[nH]2)cc1	/	/	/	.	.
CCC1CN(S(=O)(=O)c2cc(-c3cc(C)no3)ccc2OC)c2cc(C)ccc2O1 (stereo unspecified)	.	.	.	23µM	18µM
CCCCOc1ccc(C(=O)N2CCN(c3ccc(N4CCOCC4)nn3)CC2)cc1	.	.	.	?	23.1µM
CC(C)Cc1ccccc1S(N)(=O)=O	.	.	.	.	.
COc1cccc(C(=O)N(C)CC(=O)Nc2ccc(F)c(F)c2F)c1	.	.	.	.	.
COc1ccc(N2CCN(C(c3ccccc3)c3nnnn3Cc3ccccc3)CC2)cc1 (stereo unspecified)	/	/	/	15.8µM	?
N#C/C(=C\c1ccc(Cl)cc1Cl)c1nc(-c2cccc(Cl)c2)cs1	/	/	/	.	.
C=C(C)COc1ccc(-c2nc(N)ncc2-c2ccc(OC)c(OC)c2)c(O)c1	.	.	.	?	?
CCCC1(c2ccccc2)NC(=O)N(CC(=O)c2[nH]c(C)c(C(=O)OCC)c2C)C1=O (stereo unspecified)	.	.[9.24 µM]	?	20.6µM	?
COc1ccc2c(CNCc3cccs3)c(C(=O)O)n(Cc3ccccc3C)c2c1	/	/	/	2.91µM	?
[O-][N+](=C(c1ccccc1)c1ccccc1)c1ccccc1	.	.	.	?	?
CN(C(=O)C=Cc1ccccc1)c1ccccc1	.	.	.	.	.
O=[N+]([O-])c1ccc(NNC(=S)Nc2ccc(F)cc2)cc1	-59	?	?	3.3µM	4.6µM

Source: PubChem (National Center for Advancing Translational Sciences (NCATS))
